Laboratory results taken from PubChem BioAssay (NCATS).
Results filed as inconclusive are left out. Calls of active or inactive are those of the source. Unless noted, calls come from the whole dose curve; as a rule, active = well fitted curve in the direction sought with a large enough effect; inconclusive = small, poorly fitted or top-dose-only effect, or another doubt; inactive = no such curve, though single readings can be large; an effect the other way counts as inactive or inconclusive.

What was measured:
[1] = Cell Viability - Jurkat (AID 426;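 active = dose-dependent loss of cell ATP signal giving a full or clear fitted curve, ranked by lower potency value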; note: potency is the fitted concentration of half-maximal effect); conditions: qHTS
How it was run: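 Jurkat (Clone E6-1) cells, 5000/well in complete medium, exposed to compounds for 40 hr at 37C; intracellular ATP measured by CellTiter-Glo luminescence after 20 min at room temperature. AC50 from Hill fits.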

[2] = Cell Viability - Hek293 (AID 427;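 active = compounds whose dose-response curve shows a full or clear partial loss of cell viability, called from curve shape rather than a numeric limit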;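 note: potency is the fitted concentration of half-maximal effect; cells exposed to compound for 40 hours at 37 °C before reading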); conditions: qHTS
How it was run: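 qHTS, human embryonic kidney (adenovirus-transformed) cells; 40 hr cpd, 37 °C; CellTiter-Glo ATP luminescence. Norm: DMSO = 0, 100 uM tamoxifen = 100% inhibition. Hill-fit AC50.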

[3] = Cell Viability - HepG2 (AID 433; calls by dose curve;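 note: potency is the fitted concentration of half-maximal effect; potency for ATP loss meaning cytotoxicity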); conditions: qHTS
How it was run: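 In this qHTS format, a 40 h, 37 °C compound incubation of HepG2 cells in complete medium precedes a 20 min CellTiter-Glo step at room temperature. Tamoxifen and doxorubicin serve as positive controls; Hill-equation fits yield AC50.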

[4] = Cell Viability - MRC5 (AID 434; calls by dose curve;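 note: potency is the fitted concentration of half-maximal effect; potency reflects cytotoxicity seen as loss of intracellular ATP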); conditions: MRC5 lung fibroblast viability, qHTS
How it was run: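 qHTS cytotoxicity in human lung fibroblast MRC5 cells; 40 hr treatment, 37 °C; cellular ATP by luciferase luminescence; DMSO = 0%, 100 uM tamoxifen = 100% inhibition; Hill-fit AC50.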

[5] = Cell Viability - SK-N-SH (AID 435; calls by dose curve;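 note: potency is the fitted concentration of half-maximal effect; compound exposure lasted 40 h at 37 °C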); conditions: SK-N-SH neuroblastoma cell viability qHTS
How it was run: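 Human neuroblastoma line, 40 h exposure at 37 °C, ATP quantified via luciferase luminescence; DMSO and 100 uM tamoxifen define 0 and 100% inhibition for AC50 fitting.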

[6] = target: Mitogen-activated protein kinase 10 (Mus musculus) (UniProt Q61831); test: JNK3 AlphaScreen Assay (AID 530; active = well fitted curve in either direction with a large enough effect, not every such curve was filed as active;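 note: kinase came from lysate of stimulated human HepG2 cells; signal reports phosphorylation of biotinylated GST-cJun 1-79 at Ser73 with 10 µM ATP; % is set by controls: 0 for no effect and ±100 for the full control effect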)
How it was run: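 Compound titrations were preincubated 15 minutes at room temperature with substrate, antibody and pre-activated JNK3-containing HepG2 lysate. Reactions were started with 10 uM ATP and stopped with EDTA-containing bead buffer for AlphaScreen detection.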

[7] = Cell Viability - N2a (AID 540); conditions: N2a mouse neuroblastoma cell viability; activity change, negative = cytotoxicity: at 92.2 µM (top of the series);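 note: plate controls were DMSO alone for no effect and tamoxifen control for full effect; nearly all actives have a fitted effect of over 45% in size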
How it was run: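 Mouse neuroblastoma N2a cells, 1500/well, exposed to compounds 40 h at 37 °C in complete medium. Viability measured as cellular ATP by CellTiter-Glo luminescence; AC50 from Hill fits of concentration-response.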

[8] = Cell Viability - NIH 3T3 (AID 541); conditions: NIH 3T3 cell viability, qHTS; activity change, negative = cytotoxicity: at 92.2 µM (top of the series);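 note: plate controls were DMSO alone for no effect and tamoxifen positive control for full effect; nearly all actives have a fitted effect of over 25% in size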
How it was run: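 Mouse NIH 3T3 fibroblasts, 1000 cells/well, rested 5 hr at 37 °C, then exposed to compound for 40 hr at 37 °C in complete medium. Viability read as intracellular ATP by CellTiter-Glo luminescence; AC50 from Hill-equation fits of concentration-response data.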

[9] = Cell Viability - HUV-EC-C (AID 542); note: % is set by controls: 0 for no effect and ±100 for the full control effect; nearly all actives have a fitted effect of over 35% in size
How it was run: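 HUV-EC-C human vascular endothelial cells, 1000/well, exposed to compound for 40 hr at 37 °C in complete medium. Intracellular ATP was read by CellTiter-Glo luminescence. AC50 came from Hill-equation fits of concentration-response data.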

[10] = Cell Viability - H-4-II-E (AID 543); note: % is set by controls: 0 for no effect and ±100 for the full control effect; nearly all actives have a fitted effect of over 35% in size
How it was run: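 Rat hepatoma H-4-II-E cells, 1500 per well, treated 40 h at 37 °C in complete medium. Cellular ATP read by CellTiter-Glo luminescence; AC50 from Hill fits of concentration-response.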

[11] = Cell Viability - SH-SY5Y (AID 544); note: nearly all actives have a fitted effect of over 55% in size
How it was run: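 SH-SY5Y human neuroblastoma cells (1500/well) incubated 5 h, then compound-treated 40 h at 37 °C in complete medium. Viability read as intracellular ATP by CellTiter-Glo luminescence after 20 min; AC50 from Hill-equation fits of qHTS concentration-response.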

[12] = Cell Viability - Renal Proximal Tubule (AID 545); conditions: renal proximal tubule cells viability, primary cells of rat origin; at 91.7 µM (top of the series); note: nearly all actives have a fitted effect of over 40% in size
How it was run: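 In this qHTS format, normal rat kidney-derived proximal tubule cells in complete culture medium receive compound titrations, then sit 40 hours at 37 °C before luciferase-based ATP quantitation; potency is reported as AC50 from concentration-response curves.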

[13] = Cell Viability - Mesenchymal (AID 546); conditions: mesenchymal cells viability, qHTS; activity change, negative = cytotoxicity: at 91.7 µM (top of the series);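 note: cells exposed to compound for 40 hours before reading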
How it was run: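 AC50 values reflect the drop in intracellular ATP in a human kidney mesenchymal line derived from normal glomeruli. Treatment lasts 40 hr at 37 °C in complete medium, and the signal comes from CellTiter-Glo luminescence.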

[14] = Cellular Toxicity (caspase-3) HepG2 (AID 654);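 note: cells exposed to compound for 16 hours before reading; 0% = DMSO alone and 100% = caspase signal from 100 µM tamoxifen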
How it was run: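 HepG2 cells (1500/well) were treated 16 h at 37 °C in complete medium, then caspase 3/7 activity was read by Caspase-Glo luminescence. Data were normalized to DMSO and 100 uM tamoxifen; AC50 came from Hill-equation fits of qHTS concentration-response.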

[15] = Cellular Toxicity (caspase-3) Jurkat (AID 655); conditions: Jurkat caspase-3 activation, luminescence, DMSO = 0%, tamoxifen = 100%; at 92.2 µM (top of the series);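 note: cells exposed to compound for 16 h at 37 °C before reading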
How it was run: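 qHTS in human Jurkat T-cell leukemia line: 16 hr compound treatment at 37 °C, caspase-3/7 activity measured by Caspase-Glo luminescence. AC50 derived from Hill equation.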

[16] = Cellular Toxicity (caspase-3) HUV-EC-C (AID 656)
How it was run: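 Concentration-dependent caspase 3/7 induction was assessed in HUV-EC-C cells exposed for 16 hours. Data scaled between DMSO and tamoxifen (100 uM) controls.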

[17] = Cellular Toxicity (caspase-3) SHSY5Y (AID 657)
How it was run: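 Readout: caspase-cleaved peptide-aminoluciferin substrate driving luciferase light in SH-SY5Y neuroblastoma cells after 16 h treatment. Response normalized to DMSO and 10 uM staurosporine controls.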

[18] = Cellular Toxicity (caspase-3) BJ (AID 658);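 note: 0% = DMSO basal and 100% = 10 µM staurosporine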
How it was run: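 Readout: Caspase-Glo 3/7 luminescence increase in BJ cells after 16 hr treatment at 37 °C. Staurosporine and tamoxifen served as positive controls; AC50 values came from Hill modelling of data normalized to DMSO and 10 uM staurosporine.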

[19] = Cellular Toxicity (caspase-3) MRC-5 (AID 659);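 note: 0% = DMSO basal and 100% = 10 µM staurosporine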
How it was run: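 Concentration-dependent caspase 3/7 activation is measured in human normal lung fibroblasts (MRC-5) following 16-hour treatment. AC50 values come from standard Hill-equation modeling of luminescence normalized to DMSO and 10 uM staurosporine.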

[20] = Cellular Toxicity (caspase-3) Mesangial (AID 660);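 note: cells exposed to compound for 16 h before the caspase read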
How it was run: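 Human renal glomerular mesangial cells, 1000/well, 5 h at 37 C before 16 h compound treatment. Caspase-Glo 3/7 luminescence after 20 min; normalized to DMSO and 100 uM tamoxifen, AC50 from Hill fit.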

[21] = Cellular Toxicity (caspase-3) SK-N-SH (AID 661);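 note: 0% = DMSO basal and 100% = 10 µM staurosporine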
How it was run: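 Human SK-N-SH neuroblastoma cells, 1500/well, were exposed to compounds for 16 hours at 37 °C. Caspase-Glo 3/7 luminescence was normalized to DMSO (basal) and 10 uM staurosporine (100%), and AC50 came from a Hill fit.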

[22] = Cellular Toxicity (caspase-3) H-4-II-E (AID 663); conditions: Potency: caspase-3 activation;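 note: cells exposed to compound for 16 hr before readout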
How it was run: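 Apoptosis induction is scored as increased luminescence from caspase 3/7 substrate cleavage in rat hepatoma H-4-II-E cells exposed to compound for 16 hr. Activity is scaled between DMSO and 100 uM tamoxifen.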

O=C(/C=C/c1ccc(O)c(O)c1)O[C@@H](C(=O)O)[C@@H](OC(=O)/C=C/c1ccc(O)c(O)c1)C(=O)O
inactive: Potency [1] > 92 µM | Potency [2] > 92 µM | Potency [3] > 92 µM | Potency [4] > 92 µM | Potency [5] > 92 µM | Potency [6] | activity change, negative = cytotoxicity [7] -0.47% | Potency [8] | outcome [9] | Potency [10] | Potency [11] | activity change, negative = cytotoxicity [12] -5.23% | activity change, negative = cytotoxicity [13] 11% | outcome [14] | caspase-3 activation [15] 1.83% | outcome [16] | outcome [17] | outcome [18] | outcome [19] | outcome [20] | outcome [21] | Potency [22]
